This note sets out measurements from PubChem BioAssay (NCATS).

Several values for one entry are separate records, joined by “and”; a condition that tells them apart may be missing. Equal values may be shown once. Records with an inconclusive call do not appear. Activity calls are given as the source filed them. Unless noted, the call rests on the fitted dose curve.

Experiment [1] is described as follows: qHTS for Inhibitors of the Functional Ribonucleoprotein Complex (vRNP) of Lymphocytic Choriomeningitis Arenaviruses (LCMV): Viability assay - alamar blue signal for LCMV Primary Screen (AID 1347085; calls by dose curve; tested in HEK293 reporter line; further: nearly all actives have a fitted effect of over 80% in size; further: potency means the concentration at half of the fitted maximal effect).
Experiment [2] has as its target Nucleoprotein (Lymphocytic choriomeningitis virus (strain Armstrong)) (UniProt P09992). As to the kind of experiment: qHTS for Inhibitors of the Functional Ribonucleoprotein Complex (vRNP) of Lymphocytic Choriomeningitis Arenaviruses (LCMV): LCMV Primary Screen - GLuc reporter signal (AID 1347086). Further: nearly all actives have a fitted effect of over 70% in size. Further: potency means the concentration at half of the fitted maximal effect. On activity change, negative = inhibition: on the % scale 0 is the no-effect control and ±100 the full control effect. On the technique in general: qHTS replaces the single test concentration by a dilution series.

Experiment [3] in a line: Primary qHTS to identify inhibitors of SARS-CoV-2 cell entry (AID 1645846). Further: nearly all actives have a fitted effect of over 45% in size. Further: potency means the concentration at half of the fitted maximal effect. The conditions noted are these: activity change, negative = inhibition: at 57.1 µM (top of the series) unless noted. A digest of the protocol:
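HEK293-ACE2 (Expi293F, stable hACE2), 1500 cells/well, o/n 37C; cpd 23 nL pin, 1 h; MLV-PP w/ SARS-CoV-2-S (Wuhan-Hu-1, Δ19 C-term); 48 h 37C; Bright-Glo luminescence; normalized vs S-PP and bald PP.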

Experiment [4] in a line: Cytotoxicity counterscreen for inhibitors of SARS-CoV-2 cell entry (AID 1645845). Further: nearly all actives have a fitted effect of over 50% in size. Further: potency means the concentration at half of the fitted maximal effect. A digest of the protocol: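 Counterscreen run in the same HEK293-ACE2 line as the pseudotyped-particle entry assay, without particles. Viability after 48 h at 37 C was read as ATP luminescence, scaled between cell-containing and cell-free wells.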
(The purpose of a counterscreen is to sort out artefacts and off-target activity.)

Experiment [5] is described as follows: Primary qHTS for Huh7 cytotoxicity: counterscreen for inhibitors of MERS-S pseudotyped particle cell entry (AID 1479147). Conditions: outcome: dose series up to 57.1 µM unless noted.
Experiment [6] can be described thus: Primary qHTS for inhibitors of MERS-S pseudo-typed particle cell entry (AID 1479149). Further: nearly all actives have a fitted effect of over 60% in size. On activity change, negative = inhibition: on the % scale 0 is the no-effect control and ±100 the full control effect.
A short description of experiment [7]: Primary qHTS for Vero E6 cytotoxicity: counterscreen for inhibitors of SARS-S pseudo-typed particle cell entry (AID 1479150). Further: on the % scale 0 is the no-effect control and ±100 the full control effect. Conditions: outcome: dose series up to 57.1 µM unless noted.
Experiment [8] can be described thus: Confirmatory qHTS to identify inhibitors of SARS-CoV-2 cell entry (AID 1645844). Further: potency means the concentration at half of the fitted maximal effect; nearly all actives have a fitted effect of over 45% in size. A digest of the protocol: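 HEK293-ACE2, overnight seeding; cpd 1 h, 37C/5% CO2; + SARS-CoV-2-S MLV PP (Wuhan-Hu-1, ΔC19); 48 h; Bright-Glo luminescence. Data normalised to S PP and bald PP wells.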
Experiment [9] in a line: Inducers of the Endoplasmic Reticulum Stress Response (ERSR) in human glioma: Validation (AID 504836; active means well fitted curve in the direction sought with a large enough effect; an effect the other way counts as inactive or inconclusive; further: 0% is about no effect). A digest of the protocol:
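Stably transfected U87-MG glioma cells carrying a GRP78-based luciferase sensor; 16 h compound incubation. Luminescence end-point read 10 min after Bright-Glo addition at room temperature.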

Experiment [10] is described as follows: Confirmatory qHTS for VERO E6 Cytotoxicity Assay: Counterscreen for SARS-CoV-2 CPE Assay (AID 1508605). Further: on the % scale 0 is the no-effect control and ±100 the full control effect; nearly all actives have a fitted effect of over 60% in size.
Experiment [11] in a line: Primary qHTS for inhibitors of SARS-S pseudo-typed particle cell entry (AID 1479145). Further: on the % scale 0 is the no-effect control and ±100 the full control effect; nearly all actives have a fitted effect of over 45% in size.
Experiment [12] concerns the target Alpha-galactosidase (Coffea arabica) (UniProt Q42656). Kind of experiment: Counterscreen for Glucocerebrosidase Inhibitors: qHTS Assay for Coffee Bean alpha-Galactosidase at pH 4.5 (AID 957; active means well fitted curve in the direction sought with a large enough effect; an effect the other way counts as inactive or inconclusive;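 further: plate controls were enzyme alone for no effect and no enzyme for full effect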). A digest of the protocol:
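Fluorogenic read-out: 4-methylumbelliferone at Ex 365/Em 440 nm after NaOH/glycine stop (pH 10). Enzyme 2 nM, 4-MU-alpha-galactoside 80 uM, citrate buffer pH 4.5, 20 min RT; normalized to no-enzyme and enzyme controls.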

Experiment [13] shares this target. As to the kind of experiment: Counterscreen for Glucocerebrosidase Inhibitors: qHTS Assay for Coffee Bean alpha-Galactosidase at pH 5.9 (AID 998; active means well fitted curve in the direction sought with a large enough effect; an effect the other way counts as inactive or inconclusive;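 further: plate controls were uninhibited enzyme for no effect and no-enzyme basal signal for full effect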). A digest of the protocol:
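Enzyme 2 nM + cpd (0.7 nM–77 uM titration) + 4-MU-alpha-Gal 80 uM, pH 5.9 citrate/Tween-20, RT 20 min, NaOH/glycine stop pH 10, fluor 365/440. Normalized to no-enzyme and full-activity controls; Hill-fit AC50.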

Experiment [14] addresses Furin (Homo sapiens) (UniProt P09958). As to the kind of experiment: Furin counterscreen qHTS for Zika virus inhibitors (AID 1347149; active means well fitted curve in the direction sought with a large enough effect; an effect the other way counts as inactive or inconclusive;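 further: purified recombinant full-length human furin enzyme at 5 nM; fluorescence gain from furin cutting a BOC-RVRR-AMC peptide substrate over 15 min; top concentration of the series differs between compounds; plate controls were no-inhibitor control for no effect and no-enzyme control for full effect; nearly all actives have a fitted effect of over 70% in size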). A digest of the protocol: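 Counterscreen measures cleavage of 2 microM BOC-RVRR-AMC, below its ~15 microM Km, by 5 nM full-length human furin at pH 7.0 after a 15-min compound preincubation. Inhibition derives from the 15-min fluorescence increase at 37C.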

The test system of experiment [15] is Zika virus NS2B-NS3 protease (linked construct). Kind of experiment: Confirmatory screen NINDS AMC qHTS for Zika virus inhibitors (AID 1347152; active means well fitted curve in the direction sought with a large enough effect; an effect the other way counts as inactive or inconclusive;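 further: AMC fluorescence gain from cleaved Bz-Nle-KRR-AMC substrate over 15 min; top concentration of the series differs between compounds; 0% = no-inhibitor control and -100% = no-enzyme control; nearly all actives have a fitted effect of over 70% in size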). A digest of the protocol: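 Linked NS2B-NS3 1 nM, Tris pH 8.0/0.01% Tween 20; cpd 15 min RT dark; + Nle-KRR-AMC 10 µM (Km 18.3 µM); read 0 and 15 min, 340/450 nm; %inh vs controls, 4-param Hill.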
For experiment [16], the system named is Zika virus NS2B-NS3 protease (unlinked complex). Kind of experiment: Confirmatory screen GU AMC qHTS for Zika virus inhibitors (AID 1347153; active means well fitted curve in the direction sought with a large enough effect; an effect the other way counts as inactive or inconclusive;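 further: percent inhibition with 0% = no inhibitor control and 100% = no enzyme control; nearly all actives have a fitted effect of over 70% in size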). A digest of the protocol:
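Noncovalent NS2B hydrophilic domain/NS3 protease complex (25 nM) in 10 mM Tris-HCl pH 8.0, 0.01% Tween 20 was preincubated 15 min at room temperature with compounds. Then 10 µM AMC substrate (Km 18.3 µM) was added; fluorescence was read over 15 min and fitted to a 4-parameter Hill equation.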

Experiment [17] addresses Metallo-beta-lactamase type 2 (Klebsiella pneumoniae) (UniProt C7C422). Kind of experiment: qHTS to identify inhibitors of the New Delhi Metallo-beta-lactamase (NDM): assay validation screen against the NCATS LOPAC Collection (AID 1794843; active means well fitted curve in the direction sought with a large enough effect; an effect the other way counts as inactive or inconclusive;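 further: nitrocefin turnover by NDM-1 measured as 485 nm absorbance at plateau; on the % scale 0 is the no-effect control and ±100 the full control effect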). A digest of the protocol:
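NDM-1 at 2 nM final in 50 mM HEPES pH 7.0 with 1 uM ZnSO4 and 0.01% Tween20 was preincubated with library compounds in DMSO. Nitrocefin (50 uM stock) was then added, and absorbance at 485 nm was read at the kinetic plateau.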

Sequence of Nucleoprotein (Lymphocytic choriomeningitis virus (strain Armstrong)) (P09992 whole entry, looked up): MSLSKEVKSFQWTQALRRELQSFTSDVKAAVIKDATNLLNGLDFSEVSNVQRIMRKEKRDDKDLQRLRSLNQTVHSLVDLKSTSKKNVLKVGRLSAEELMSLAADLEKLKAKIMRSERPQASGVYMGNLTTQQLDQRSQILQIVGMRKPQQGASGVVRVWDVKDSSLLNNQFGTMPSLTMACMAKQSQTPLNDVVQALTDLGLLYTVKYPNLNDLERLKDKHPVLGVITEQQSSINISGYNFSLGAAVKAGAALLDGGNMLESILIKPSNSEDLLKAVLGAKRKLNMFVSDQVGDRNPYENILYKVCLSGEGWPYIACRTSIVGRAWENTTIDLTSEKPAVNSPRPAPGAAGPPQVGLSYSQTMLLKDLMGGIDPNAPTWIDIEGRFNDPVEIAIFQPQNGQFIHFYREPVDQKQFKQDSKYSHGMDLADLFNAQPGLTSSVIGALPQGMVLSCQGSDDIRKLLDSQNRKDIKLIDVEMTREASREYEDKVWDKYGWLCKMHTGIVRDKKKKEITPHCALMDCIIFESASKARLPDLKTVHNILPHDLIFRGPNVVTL
Sequence of Alpha-galactosidase (Coffea arabica) (Q42656 whole entry, looked up): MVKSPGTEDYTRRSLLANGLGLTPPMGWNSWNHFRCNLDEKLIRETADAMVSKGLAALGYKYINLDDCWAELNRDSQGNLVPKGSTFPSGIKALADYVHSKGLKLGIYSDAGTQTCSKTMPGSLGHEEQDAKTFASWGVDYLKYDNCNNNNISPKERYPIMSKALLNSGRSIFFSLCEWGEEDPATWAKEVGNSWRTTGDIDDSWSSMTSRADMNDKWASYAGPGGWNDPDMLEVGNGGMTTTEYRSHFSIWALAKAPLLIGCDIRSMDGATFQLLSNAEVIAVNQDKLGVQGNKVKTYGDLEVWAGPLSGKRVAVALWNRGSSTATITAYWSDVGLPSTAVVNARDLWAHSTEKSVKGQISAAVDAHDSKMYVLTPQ
Sequence of Metallo-beta-lactamase type 2 (Klebsiella pneumoniae) (C7C422 whole entry, looked up): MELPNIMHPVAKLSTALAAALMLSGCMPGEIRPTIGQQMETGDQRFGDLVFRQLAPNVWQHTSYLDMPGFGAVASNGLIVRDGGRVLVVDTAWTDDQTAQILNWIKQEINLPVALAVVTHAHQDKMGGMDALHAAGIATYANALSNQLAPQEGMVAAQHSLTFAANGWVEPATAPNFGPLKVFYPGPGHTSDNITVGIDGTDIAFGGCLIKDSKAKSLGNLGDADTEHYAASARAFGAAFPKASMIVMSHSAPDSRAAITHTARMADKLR
Sequence of Furin (Homo sapiens) (P09958 whole entry, looked up): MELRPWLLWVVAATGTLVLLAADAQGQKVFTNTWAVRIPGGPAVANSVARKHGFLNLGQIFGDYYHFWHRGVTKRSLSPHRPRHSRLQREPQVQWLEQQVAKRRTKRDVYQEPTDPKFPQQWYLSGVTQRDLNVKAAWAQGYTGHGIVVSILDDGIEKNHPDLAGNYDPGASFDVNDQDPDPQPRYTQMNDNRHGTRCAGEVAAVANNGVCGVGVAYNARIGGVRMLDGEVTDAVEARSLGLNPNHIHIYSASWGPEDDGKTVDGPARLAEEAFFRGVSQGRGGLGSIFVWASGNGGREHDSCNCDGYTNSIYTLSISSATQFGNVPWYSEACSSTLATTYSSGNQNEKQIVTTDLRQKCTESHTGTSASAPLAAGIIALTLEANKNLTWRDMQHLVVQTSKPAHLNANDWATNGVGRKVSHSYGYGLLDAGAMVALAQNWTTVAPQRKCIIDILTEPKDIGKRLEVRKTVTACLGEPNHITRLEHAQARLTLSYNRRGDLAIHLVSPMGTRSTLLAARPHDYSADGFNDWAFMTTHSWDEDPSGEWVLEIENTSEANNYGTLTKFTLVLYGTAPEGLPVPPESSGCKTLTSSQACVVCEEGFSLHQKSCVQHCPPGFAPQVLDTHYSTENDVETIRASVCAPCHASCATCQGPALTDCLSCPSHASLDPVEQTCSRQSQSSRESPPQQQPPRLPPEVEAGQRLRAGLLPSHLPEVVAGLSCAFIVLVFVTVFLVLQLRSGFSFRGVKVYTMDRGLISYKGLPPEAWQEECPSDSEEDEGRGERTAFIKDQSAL

In the case of `CCCC(=O)OCCC(C)C`, the Potency entry in experiment [1] and in [2] was “inactive” throughout.
Regarding `NC(=O)c1nnn(Cc2cc(Cl)c(C(=O)c3ccc(Cl)cc3)c(Cl)c2)c1N`, the Potency entry in [1] and in [2] was “inactive” in each case.
With `COc1ccc(CCOC2OC(CO)C(OC(=O)/C=C/c3ccc(O)c(OC)c3)C(O[C@H]3O[C@@H](C)[C@H](O)[C@@H](O)[C@H]3O)C2O)cc1O` (stereo partly specified), the Potency result in experiment [1] and in [2] was “inactive” throughout.
For `COc1cc2c(NC3CCN(C(C)C)CC3)nc(C3CCCCC3)nc2cc1OCCCN1CCCC1`, the Potency in experiment [1] is 38.5 µM (active); in experiment [3], 8.91 µM (active).
Consider `CCC[C@H](N[C@@H](C)C(=O)N1[C@@H]2CCCC[C@H]2C[C@H]1C(=O)O)C(=O)OCC`, for which the Potency entry in experiment [1] and in [4] was “inactive” throughout. The activity change, negative = inhibition in experiment [3] was determined as 1.44%.
For `CCOc1cc2c(c(F)c1OCC)C(=N)N(CC(=O)c1cc(N3CCOCC3)c(OC)c(C(C)(C)C)c1)C2`, the Potency is 24.3 µM (active) in [1], 9.68 µM (active) in [2] and 35.5 µM (active) in [3].
Take `COc1c(O)c2c(=O)cc(OC)c3c4c(OC)cc(=O)c5c(O)c(OC)c6c(c(c1C[C@@](C)(O)[C@H]6C(C)=O)c23)c54`: the Potency result in [1] was “inactive”.
`O=C(CC(O)CCc1ccccc1)c1ccc(O)cc1` (stereo unspecified): the Potency result in [2] is “inactive”.
`CCCCCCCCc1ccc(CCC(N)(CO)CO)cc1`: the Potency result in experiment [1] and in experiment [2] was “inactive” in each case. In addition, the Potency in experiment [4] is 7.08 µM (active) and 25.1 µM (active); in experiment [3], 8.91 µM (active).
Consider `CO[C@@H]1[C@@H](OC2OC(C)C(OC3CC(C)(O)C(OC(=O)CC(C)C)C(C)O3)C(N(C)C)C2O)[C@@H](CC=O)C[C@@H](C)C(=O)/C=C\C2O[C@H]2C[C@@H](C)OC(=O)C[C@H]1OC(C)=O` (stereo partly specified), for which the Potency result in experiment [1], in [2] and in experiment [6] was “inactive” each time. The compound was called inactive in experiment [5] and in experiment [7]. Further, the Potency in [8] is 0.0152 µM (active); in [3], 28.2 µM (active).
Take `Cc1ccc(S(=O)(=O)/C=C/C#N)cc1`: in [9], the compound was called inactive. The Potency result in experiment [1] was “inactive”.
Turning to `CC1(C)CNc2cc(NC(=O)c3cccnc3NCc3ccncc3)ccc21`, the Potency in experiment [1] was 34.3 µM (active). Moreover, the Potency result in [4] and in experiment [3] was “inactive” in each case.
Consider `O=C1OC[C@H](Cc2ccc3c(c2)OCO3)/C1=C\c1ccc2c(c1)OCO2`, for which, in [1], the Potency result is “inactive”.
As for `CCCCCC(=O)N[C@@H](c1ccccc1)[C@@H](O)C(=O)O[C@H]1C[C@@]2(O)[C@@H](OC(=O)c3ccccc3)C3[C@](C)(C(=O)[C@H](OC(C)=O)C(=C1C)C2(C)C)[C@@H](O)C[C@H]1OC[C@@]31OC(C)=O` (stereo partly specified), the Potency result in [1] and in experiment [2] was “inactive” in each case.
With `O=C1NC(=O)/C(=C/c2ccc3nccnc3c2)S1`, in experiment [9], the outcome was inactive. The Potency result in experiment [1], in [4] and in experiment [3] was “inactive” throughout.
`C[C@@]1(c2cc(-c3cncnc3)c(F)cc2F)CCSC(N)=N1`: the Potency in [1] is 13.7 µM (active). Also, the Potency entry in experiment [4] was “inactive”. Also, the activity change, negative = inhibition in experiment [3] is -2.33%.
Regarding `CC1(C)CC(=O)c2c(C(F)(F)F)nn(-c3ccc(C(N)=O)c(NC4CCC(OC(=O)CN)CC4)c3)c2C1` (stereo unspecified), the Potency is 0.769 µM (active) in experiment [1] and 0.611 µM (active) in experiment [2]. In addition, in experiment [10], the Potency result is “inactive”. Moreover, the activity change, negative = inhibition in experiment [3] was -89%.
Turning to `CC(=O)O[C@@H]1[C@@H](O)C2OC3C=C(C)C(=O)[C@@H](O)[C@]3(CO)C1(C)C21CO1` (stereo partly specified), the Potency in [1] is 0.316 µM (active).
In the case of `COc1ccc(C(=O)/C=C/c2ccc(OC)cc2OC)c(O)c1`, the Potency result in experiment [1] and in experiment [2] was “inactive” in each case.
On to `CC(=O)OC[C@@H]1O[C@@H](n2ccc(=O)[nH]c2=O)[C@H](OC(C)=O)[C@H]1OC(C)=O`, for which the Potency in experiment [1] is 4.85 µM (active); in [2] it was 7.69 µM (active). Further, the Potency result in experiment [11], in [6] and in [4] was “inactive” each time. Besides, the compound was classed as inactive in experiment [5] and in [7]. The activity change, negative = inhibition in [3] is -39.7%.
Regarding `O=S(=O)(NCCNCC=Cc1ccc(Br)cc1)c1cccc2cnccc12`, the Potency result in [1] and in experiment [2] was “inactive” throughout.
For `O=C1Cc2c([nH]c3ccc(Br)cc23)-c2ccccc2N1`, the compound was called inactive in experiment [12], in experiment [13] and in experiment [9]. The Potency entry in [1] and in experiment [2] was “inactive” throughout.
`COC1CC2C=C(C)C=CC=CC(=O)NC(c3ccccc3)CC=CCCC(O)CC(=O)C2=C1O` (stereo unspecified): the Potency result in [1] and in [2] was “inactive” in each case.
For the compound `COc1cc2c(cc1OCC1CCCC1)N([S+](=O)([O-])c1ccc(Oc3ccccc3)cc1)CC21CCN(CC(=O)O)CC1`, the Potency result in experiment [14], in experiment [15] and in experiment [16] was “inactive” each time.
As for `C/C=C/CC(C)C(O)C1C(=O)NC(CC)C(=O)N(C)CC(=O)N(C)C(CC(C)C)C(=O)NC(C(C)C)C(=O)N(C)C(CC(C)C)C(=O)NC(C)C(=O)NC(C)C(=O)N(C)C(CC(C)C)C(=O)N(C)C(CC(C)C)C(=O)N(C)C(C(C)C)C(=O)N1C` (stereo unspecified), in [2], the Potency entry was “inactive”. Also, in experiment [17], the compound was classed as inactive.
